Results taken from the supplement of paper PMC11624193, “Coupling cellular drug-target engagement to downstream pharmacology with CeTEAM” (Nature Communications, 2024).
Values without a mark were called inactive.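 Rule for the calls: active = log2 fold change beyond 2 SD from the library mean after excluding viability outliers; inactive = within 2 SD.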

molecular target: PARP1 L713F-nLuc biosensor (HCT116) (UniProt P09874); test: PARP1 L713F-nLuc/akaLuc ratio relative to DMSO control (biosensor stabilization) (fold change); higher = more PARP1 biosensor stabilization (target engagement / stabilizer), active = hit call of the paper; conditions: stock concentration (mM; final µM = stock mM x 1): 10; 24 h
Sequence (P09874 whole entry L713F, looked up): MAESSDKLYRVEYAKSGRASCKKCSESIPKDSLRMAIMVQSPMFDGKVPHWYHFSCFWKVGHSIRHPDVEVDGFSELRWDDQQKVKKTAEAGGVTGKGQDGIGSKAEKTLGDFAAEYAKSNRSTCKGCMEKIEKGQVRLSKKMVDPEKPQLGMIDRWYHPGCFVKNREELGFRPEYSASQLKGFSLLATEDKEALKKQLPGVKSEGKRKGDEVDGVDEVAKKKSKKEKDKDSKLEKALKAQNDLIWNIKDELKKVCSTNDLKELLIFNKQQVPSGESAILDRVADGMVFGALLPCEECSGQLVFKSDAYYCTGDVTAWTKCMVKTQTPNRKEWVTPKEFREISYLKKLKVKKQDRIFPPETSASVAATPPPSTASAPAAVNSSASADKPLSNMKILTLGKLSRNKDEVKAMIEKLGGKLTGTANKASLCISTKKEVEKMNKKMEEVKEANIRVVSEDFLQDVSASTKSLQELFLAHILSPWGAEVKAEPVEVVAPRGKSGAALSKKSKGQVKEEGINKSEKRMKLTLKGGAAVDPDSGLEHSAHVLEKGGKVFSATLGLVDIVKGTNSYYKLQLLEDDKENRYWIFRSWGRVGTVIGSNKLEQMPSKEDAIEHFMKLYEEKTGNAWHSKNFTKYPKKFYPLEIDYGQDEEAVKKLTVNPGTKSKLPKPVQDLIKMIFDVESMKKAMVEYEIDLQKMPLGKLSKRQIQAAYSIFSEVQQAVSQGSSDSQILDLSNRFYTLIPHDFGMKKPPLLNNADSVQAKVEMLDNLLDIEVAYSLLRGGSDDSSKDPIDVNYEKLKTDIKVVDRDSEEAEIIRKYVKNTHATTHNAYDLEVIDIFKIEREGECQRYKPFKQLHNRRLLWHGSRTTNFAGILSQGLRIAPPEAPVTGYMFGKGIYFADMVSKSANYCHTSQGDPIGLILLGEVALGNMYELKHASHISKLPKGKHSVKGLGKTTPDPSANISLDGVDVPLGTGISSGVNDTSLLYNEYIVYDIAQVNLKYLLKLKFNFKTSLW

Q: With `Nc1nc2cc(CC[C@H]3C[C@@H](n4ccc5c(N)ncnc54)[C@H](O)[C@@H]3O)ccc2cc1Br` as the molecule, how does the “PARP1 L713F-nLuc/akaLuc ratio” value read?
A: 0.465

Q: Which “PARP1 L713F-nLuc/akaLuc ratio” value does the source give for `CC1(C)CCC(CN2CCN(c3ccc(C(=O)NS(=O)(=O)c4ccc(NCC5CCOCC5)c([N+](=O)[O-])c4)c(Oc4cnc5[nH]ccc5c4)c3)CC2)=C(c2ccc(Cl)cc2)C1` [Venetoclax (ABT-199, GDC-0199)] here?
A: 0.901

Q: `COc1cc2ncnc(Nc3cc(Br)c(O)c(Br)c3)c2cc1OC` was tested. Which “PARP1 L713F-nLuc/akaLuc ratio” value did it give?
A: 1.37

Q: How did the “PARP1 L713F-nLuc/akaLuc ratio” value turn out when `CC(C)(C)c1cc(NC(=O)Nc2ccc(-c3cn4c(n3)sc3cc(OCCN5CCOCC5)ccc34)cc2)no1` [Quizartinib (AC220)] was run?
A: 0.802

Q: For `CCN(CC)C(=O)c1ccc(Nc2nc(OCC3CCCCC3)c3[nH]cnc3n2)cc1`, which “PARP1 L713F-nLuc/akaLuc ratio” value is on record?
A: 0.71

Q: For `Cc1nc2sccn2c(=O)c1CCN1CCC(=C(c2ccccc2)c2ccc(F)cc2)CC1`, which “PARP1 L713F-nLuc/akaLuc ratio” value is on record?
A: 1.01

Q: `O=C(O)C(Cc1c[nH]c2ccccc12)N1C(=O)c2ccccc2C1=O` (stereo not given) was tested. Which “PARP1 L713F-nLuc/akaLuc ratio” value did it give?
A: 1.39

Q: How did the “PARP1 L713F-nLuc/akaLuc ratio” value turn out when `CCC(CC)(NC(=O)C(C)C)C(=O)N[C@@H](CCCN=C(N)N)C(=O)NC1(C(=O)NC(c2ccc(F)cc2)c2ccc(F)cc2)CCCC1` was run?
A: 0.991

Q: How did the “PARP1 L713F-nLuc/akaLuc ratio” value turn out when `CC(=O)O[C@@H]1CC[C@@]2(C)[C@@H](CC[C@]3(C)[C@@H]2C(=O)C=C2[C@@H]4[C@@H](C)[C@H](C)CC[C@]4(C)CC[C@]23C)[C@@]1(C)C(=O)O` was run?
A: 1.18

Q: For `CC/C(=C(\c1ccc(O)cc1)c1ccc(OCCN(C)C)cc1)c1ccccc1` [4-Hydroxytamoxifen], which “PARP1 L713F-nLuc/akaLuc ratio” value is on record?
A: 0.97
